Several values for one entry are separate records, joined by “and”; a condition that tells them apart may be missing. Equal values may be shown once. Results filed as inconclusive are left out. A structure can be active in one record and inactive in another. Activity calls are given as the source filed them. Calls come from the whole dose curve; as a rule, active = well fitted inhibition curve with a large enough effect; inconclusive = small, poorly fitted or top-dose-only effect; inactive = flat fitted curve, though single readings scatter.
Legend:
[1] = test system: PC49; assay: qHTS profiling for inhibitors of Plasmodium falciparum proliferation (AID 504749); note: potency is the fitted concentration of half-maximal effect; settings: P. falciparum in erythrocytes, SYBR Green DNA, 72 h; series mostly up to 28.7 µM
Method in brief: (§1)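 In a 72 h erythrocytic culture (37 C, humidified, 5% CO2) at 2.5% hematocrit and 0.3% starting parasitemia, compounds were tested; SYBR Green I in detergent lysis buffer stained parasite DNA overnight.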

[2] = test system: SC27B; assay: as above; settings: P. falciparum in erythrocytes, SYBR Green DNA, 72 h; series mostly up to 28.7 µM
Method in brief: as §1

[3] = test system: TAB109; assay: as above; settings: P. falciparum in erythrocytes, SYBR Green DNA, 72 h; series mostly up to 28.7 µM
Method in brief: as §1

[4] = test system: TAB113; assay: as above; settings: P. falciparum in erythrocytes, SYBR Green DNA, 72 h; series mostly up to 28.7 µM
Method in brief: as §1

[5] = test system: TAB165; assay: as above; settings: P. falciparum in erythrocytes, SYBR Green DNA, 72 h; series mostly up to 28.7 µM
Method in brief: as §1

[6] = test system: W2; assay: as above; settings: P. falciparum in erythrocytes, SYBR Green DNA, 72 h; series mostly up to 28.7 µM
Method in brief: as §1

[7] = test system: CRL-7250; assay: Cytotoxic Profiling of Annotated Libraries Using Quantitative High-Throughput Screening (AID 1296008); settings: Five cell lines viability, CellTiter-Glo ATP luminescence, 48-72 h; max response: hits give low values; note: potency is the fitted concentration of half-maximal effect; for max response: % is set by controls: 0 for no effect and ±100 for the full control effect
Method in brief: (§2)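 Cytotoxicity was measured as CellTiter-Glo ATP luminescence, read after 10 min at room temperature. Compound treatment of the cells lasted 48 or 72 hr at 37 degrees Celsius in a qHTS format.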

[8] = test system: HEK293; assay: as above; settings: Five cell lines viability, CellTiter-Glo ATP luminescence, 48-72 h; max response: hits give low values
Method in brief: as §2

[9] = test system: HaCat; assay: as above; settings: Five cell lines viability, CellTiter-Glo ATP luminescence, 48-72 h; max response: hits give low values
Method in brief: as §2

[10] = test system: KB-3-1; assay: as above; settings: Five cell lines viability, CellTiter-Glo ATP luminescence, 48-72 h; max response: hits give low values
Method in brief: as §2

[11] = test system: NIH3T3; assay: as above; settings: Five cell lines viability, CellTiter-Glo ATP luminescence, 48-72 h; max response: hits give low values
Method in brief: as §2

[12] = test system: HACAT; assay: qHTS assay to identify novel small-molecules to repurpose for Merkel cell carcinoma treatment (AID 1296009); settings: MCC and control cell lines, CellTiter-Glo viability, 72 h; at 44.8 µM (top of the series) unless noted
Method in brief: (§3)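 Cell viability measured by CellTiter-Glo following 72 hr compound treatment at 37 degree celsius, with NPC and MIPE libraries tested in 8- and 11-point concentration series.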

[13] = test system: HEK293T; assay: as above; settings: MCC and control cell lines, CellTiter-Glo viability, 72 h; at 44.8 µM (top of the series)
Method in brief: as §3

[14] = test system: MCC-13; assay: as above; settings: MCC and control cell lines, CellTiter-Glo viability, 72 h; series mostly up to 46 µM
Method in brief: as §3

[15] = test system: MCC-26; assay: as above; settings: MCC and control cell lines, CellTiter-Glo viability, 72 h; series mostly up to 46 µM
Method in brief: as §3

[16] = test system: MKL-1; assay: as above; settings: MCC and control cell lines, CellTiter-Glo viability, 72 h; series mostly up to 46 µM
Method in brief: as §3

[17] = test system: MKL-2; assay: as above; settings: MCC and control cell lines, CellTiter-Glo viability, 72 h; series mostly up to 46 µM
Method in brief: as §3

[18] = test system: UISO; assay: as above; settings: MCC and control cell lines, CellTiter-Glo viability, 72 h; series mostly up to 46 µM
Method in brief: as §3

[19] = test system: NIH3T3; assay: as above; settings: MCC and control cell lines, CellTiter-Glo viability, 72 h; at 44.8 µM (top of the series) unless noted
Method in brief: as §3

[20] = test system: PC26; assay: qHTS profiling for inhibitors of Plasmodium falciparum proliferation (AID 504749); note: potency is the fitted concentration of half-maximal effect; settings: P. falciparum in erythrocytes, SYBR Green DNA, 72 h; series mostly up to 28.7 µM
Method in brief: as §1
Note: nearly all actives have a fitted effect of over 60% in size.

CC(=O)Oc1ccccc1C(=O)O
inactive: Potency [1] | Potency [2] | Potency [3] | Potency [4] | Potency [5] | Potency [6] | max response [7] 0.351% and -4.5% | max response [8] 1.6% | outcome [8] | outcome [9] | max response [10] -12% and 2.14% | max response [11] 0.988% and 3.48% | outcome [12] | outcome [13] | Potency [14] | Potency [15] | Potency [16] | Potency [17] | Potency [18]

O=C1CCCC2=C1C(c1[nH]ncc1Cl)N=C(Nc1nc3ccccc3o1)N2 (centres undefined)
inactive: max response [7] 2.7% | outcome [7] | max response [9] -0.0608% | outcome [9] | max response [10] 5.25% | outcome [10] | max response [11] -1.09% | outcome [11] | outcome [12] | Potency [14] | Potency [15] | Potency [16] | Potency [17] | outcome [19] | Potency [18]

CCc1ccc(CCOc2ccc(CC3SC(=O)NC3=O)cc2)nc1 (centres undefined)
inactive: Potency [20] | Potency [1] | Potency [2] | Potency [3] | Potency [4] | Potency [5] | Potency [6] | max response [7] -4.18% and 2.83% | max response [8] -6.03% | outcome [8] | outcome [9] | max response [10] -8.26% and 7.14% | max response [11] 0.801% | outcome [11] | outcome [12] | outcome [13] | Potency [14] | Potency [15] | Potency [16] | Potency [17] | outcome [19] | Potency [18]

CCCCNc1cc(C(=O)O)cc(S(N)(=O)=O)c1Oc1ccccc1
inactive: Potency [20] | Potency [1] | Potency [2] | Potency [3] | Potency [4] | Potency [5] | Potency [6] | max response [7] 0.377% | outcome [7] | max response [8] 2.91% | outcome [8] | max response [9] 2.18% | outcome [9] | max response [10] -8.24% and 0.128% | max response [11] 1.18% | outcome [11] | outcome [12] | outcome [13] | Potency [14] | Potency [15] | Potency [16] | Potency [17] | outcome [19] | Potency [18]

COc1ccc(CCN2CCN(CCCc3ccccc3)CC2)cc1OC
active: Potency [8] 6.51 µM
inactive: outcome [7] | max response [8] -22.2% | outcome [9] | max response [10] 0.435% and -5.04% | max response [11] 1.46% | outcome [11] | outcome [12] | Potency [14] | Potency [15] | Potency [16] | Potency [17] | outcome [19] | Potency [18]

COc1cc(F)c(F)c(Nc2ccc(I)cc2F)c1NS(=O)(=O)C1(C[C@H](O)CO)CC1
active: Potency [7] 5.8 µM
inactive: max response [7] -24.3% | outcome [10] | max response [11] -9.12% | Potency [14] | Potency [15] | Potency [16] | Potency [17] | Potency [18]

CC(C)NCC(O)COc1ccc(COCCOC(C)C)cc1 (centres undefined)
inactive: Potency [20] | Potency [1] | Potency [2] | Potency [4] | Potency [5] | Potency [6] | max response [7] -5.09% | outcome [7] | max response [8] 4.07% and -17.2% | max response [9] -3.77% | outcome [9] | max response [10] 14.8% and -14.7% and -10.9% | max response [11] 4.85% | outcome [11] | outcome [12] | Potency [14] | Potency [15] | Potency [16] | Potency [17] | outcome [19] | Potency [18]

N=c1nc(N2CCCCC2)cc(N)n1O
inactive: Potency [20] | Potency [1] | Potency [2] | Potency [3] | Potency [4] | Potency [5] | Potency [6] | max response [7] -9.52% and -1.74% | max response [8] 3.36% | outcome [8] | outcome [9] | max response [11] 3.13% | outcome [11] | outcome [12] | outcome [13] | Potency [14] | Potency [15] | Potency [16] | Potency [17] | outcome [19] | Potency [18]

NC(N)=NC(=O)c1nc(Cl)c(N)nc1N
active: Potency [3] 10 µM | Potency [5] 11.2 µM | Potency [6] 2.13 µM
inactive: max response [7] -0.0311% | outcome [7] | max response [8] -13.2% and 2.01% | max response [9] -3.73% | outcome [9] | outcome [10] | max response [11] -0.651% | outcome [11] | outcome [12] | Potency [14] | Potency [15] | Potency [16] | Potency [17] | outcome [19] | Potency [18]

S=C(NCc1ccc2c(c1)OCO2)N1CCN(c2ncnc3c2oc2ccccc23)CC1
active: Potency [7] 1.46 µM | Potency [8] 340 nM and 4.11 µM
inactive: max response [7] -64.3% | max response [9] -0.756% and -9.04% | max response [11] -27.2% | Potency [14] | Potency [15]

Cc1[nH]c(=O)c(C#N)cc1-c1ccc2nccn2c1
inactive: Potency [20] | Potency [1] | Potency [2] | Potency [3] | Potency [4] | Potency [5] | Potency [6] | max response [7] 0.18% | outcome [7] | max response [8] 3.47% | max response [10] -3.5% and -14.6% | max response [11] -20.6% | outcome [11] | Potency [14] | Potency [15] | Potency [16] | Potency [17] | outcome [19] | Potency [18]
